Calls of active or inactive are those of the source. The calls were made as follows: active = hit-call score of the fitted dose curve at least 0.9, where 1 is the maximum; inactive = score below 0.9.
Assays:
Conditions in all cases: mRNA level, 48 h; actives raise or lower the signal
[1] = read-out: Forkhead box O3 (FOXO3), FOXO3 (gene 2309); test: LTEA_HepaRG_FOXO3: Life Technologies and Expression Analysis (LTEA) Assay for Forkhead box O3 (FOXO3) using HepaRG (AID 2283459)
In short: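 Differentiated human HepaRG cells, 48 h post-plating, exposed in duplicate for 48 h in serum-free induction medium; 8-point half-log series from 100 uM in 0.5% DMSO. FOXO3 mRNA by TaqMan qRT-PCR, normalized to ACTB/GAPDH/POLR2A; bidirectional fit versus DMSO.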

[2] = read-out: ABC Transporter (ABCB1), ABCB1 (gene 5243); test: LTEA_HepaRG_ABCB1: Life Technologies and Expression Analysis (LTEA) Assay for ABC Transporter (ABCB1) using HepaRG (AID 2283460)
In short: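 HepaRG cells exposed in duplicate for 48 h in serum-free induction medium to eight half-log concentrations up to 100 uM in 0.5% DMSO. ABCB1 mRNA quantified by qRT-PCR, normalised to ACTB, GAPDH and POLR2A; fitted bidirectionally versus DMSO.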

[3] = read-out: growth arrest and DNA damage 45 (GADD45B), GADD45B (gene 4616); test: LTEA_HepaRG_GADD45B: Life Technologies and Expression Analysis (LTEA) Assay for growth arrest and DNA damage 45 (GADD45B) using HepaRG (AID 2283461)
In short: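 qRT-PCR read-out (Fluidigm TaqMan, housekeeping-normalized) of mRNA change in human HepaRG cells after 48 h chemical exposure; 8-point curve, top 100 uM, half-log steps, 0.5% DMSO vehicle; gain or loss fitted relative to DMSO baseline.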

[4] = read-out: ABC Transporter (ABCC3), ABCC3 (gene 8714); test: LTEA_HepaRG_ABCC3: Life Technologies and Expression Analysis (LTEA) Assay for ABC Transporter (ABCC3) using HepaRG (AID 2283462)
In short: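 qRT-PCR read-out of ABCC3 transcript, normalized to three housekeeping genes (ACTB, GAPDH, POLR2A), after 48 h chemical exposure of human HepaRG cells. Eight half-log concentrations, highest 100 uM, in 0.5% DMSO; gain or loss fitted relative to DMSO baseline.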

[5] = read-out: ABC Transporter (ABCB11), ABCB11 (gene 8647); test: LTEA_HepaRG_ABCB11: Life Technologies and Expression Analysis (LTEA) Assay for ABC Transporter (ABCB11) using HepaRG (AID 2283463)
In short: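 Differentiated human HepaRG cells in serum-free induction medium, dosed in duplicate for 48 h. Eight-point half-log series from 100 uM in 0.5% DMSO; ABCB11 mRNA by qRT-PCR, normalized to ACTB, GAPDH, POLR2A, fitted bidirectionally versus DMSO.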

[6] = read-out: ABC Transporter (ABCC2), ABCC2 (gene 1244); test: LTEA_HepaRG_ABCC2: Life Technologies and Expression Analysis (LTEA) Assay for ABC Transporter (ABCC2) using HepaRG (AID 2283464)
In short: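 qRT-PCR (TaqMan, Fluidigm array) read-out of ABCC2 mRNA, normalized to three housekeeping genes. Differentiated HepaRG cells were treated 48 h in serum-free induction medium with 8-point half-log series from 100 uM in 0.5% DMSO; curves fitted bidirectionally relative to DMSO.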

[7] = read-out: ATP-citrate lyase (ACLY), ACLY (gene 47); test: LTEA_HepaRG_ACLY: Life Technologies and Expression Analysis (LTEA) Assay for ATP-citrate lyase (ACLY) using HepaRG (AID 2283466)
In short: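 Differentiated HepaRG cells exposed 48 h in serum-free induction medium to eight half-log concentrations up to 100 uM in 0.5% DMSO, duplicates. Transcript measured by Fluidigm TaqMan qRT-PCR, normalized to ACTB, GAPDH, POLR2A; bidirectional fit versus DMSO.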

[8] = read-out: Peroxisomal acyl-coenzyme A oxidase 1 (ACOX1) gene, ACOX1 (gene 51); test: LTEA_HepaRG_ACOX1: Life Technologies and Expression Analysis (LTEA) Assay for Peroxisomal acyl-coenzyme A oxidase 1 (ACOX1) gene using HepaRG (AID 2283467)
In short: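 HepaRG cells, plated 48 h then switched to serum-free induction medium, were exposed in duplicate for 48 h to 8-point half-log concentrations up to 100 uM in 0.5% DMSO. ACOX1 mRNA was measured by qRT-PCR, normalized to ACTB/GAPDH/POLR2A, and fitted bidirectionally versus DMSO.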

[9] = read-out: Alkaline Phosphatase, Placental (ALPP) gene, ALPP (gene 250); test: LTEA_HepaRG_ALPP: Life Technologies and Expression Analysis (LTEA) Assay for Alkaline Phosphatase, Placental (ALPP) gene using HepaRG (AID 2283468)
In short: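 qRT-PCR readout of ALPP mRNA (Fluidigm TaqMan), normalized to ACTB/GAPDH/POLR2A, after 48 h chemical exposure of HepaRG cells; 8-point half-log series, top 100 uM, 0.5% DMSO vehicle. Bidirectional curve fit versus DMSO baseline.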

[10] = read-out: Bcl-2 (BAD) gene, BAD (gene 572); test: LTEA_HepaRG_BAD: Life Technologies and Expression Analysis (LTEA) Assay for Bcl-2 (BAD) gene using HepaRG (AID 2283469)
In short: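 Differentiated HepaRG cells were exposed in duplicate in 0.5% DMSO for 48 h to eight-point half-log concentrations up to 100 uM. BAD mRNA was measured by Fluidigm TaqMan qRT-PCR, normalized to ACTB, GAPDH and POLR2A, and fitted bidirectionally against DMSO.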

[11] = read-out: Bcl-2 (BAX) gene, BAX (gene 581); test: LTEA_HepaRG_BAX: Life Technologies and Expression Analysis (LTEA) Assay for Bcl-2 (BAX) gene using HepaRG (AID 2283470)
In short: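 Concentration-response endpoint fitted in both directions relative to 0.5% DMSO vehicle. Human HepaRG cultures receive test chemicals for 48 h at up to 100 uM; BAX mRNA is quantified by qRT-PCR against housekeeping genes.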

[12] = read-out: adenosine kinase (ADK) gene, ADK (gene 132); test: LTEA_HepaRG_ADK: Life Technologies and Expression Analysis (LTEA) Assay for adenosine kinase (ADK) gene using HepaRG (AID 2283471)
In short: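 Following 48 h exposure of HepaRG cells in 0.5% DMSO (top concentration 100 uM, duplicate wells), ADK mRNA induction or suppression was measured by qRT-PCR, normalised to ACTB/GAPDH/POLR2A, and fitted bidirectionally relative to vehicle.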

[13] = read-out: Alpha-fetoprotein (AFP) gene, AFP (gene 174); test: LTEA_HepaRG_AFP: Life Technologies and Expression Analysis (LTEA) Assay for Alpha-fetoprotein (AFP) gene using HepaRG (AID 2283472)
In short: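 After a 48 h plating period, cells are moved to serum-free induction medium and dosed in duplicate (100 uM maximum, half-log dilutions, 0.5% DMSO) for another 48 h. Total RNA goes to TaqMan qRT-PCR; AFP signal is housekeeping-normalized.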

[14] = read-out: BCL2L11 (gene 10018); test: LTEA_HepaRG_BCL2L11: Life Technologies and Expression Analysis (LTEA) Assay for Bcl-2 (BCL2L11) gene using HepaRG (AID 2283473)
In short: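 HepaRG, 48 h exposure, 8-pt half-log series from 100 uM in 0.5% DMSO, duplicates; qRT-PCR (Fluidigm TaqMan) for BCL2L11, housekeeping-normalized; bidirectional curve fit relative to DMSO baseline.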

[15] = read-out: Apolipoprotein A-V (APOA5) gene, APOA5 (gene 116519); test: LTEA_HepaRG_APOA5: Life Technologies and Expression Analysis (LTEA) Assay for Apolipoprotein A-V (APOA5) gene using HepaRG (AID 2283474)
In short: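 HepaRG, 48 h chemical exposure in serum-free induction medium, 8-pt half-log series (top 100 uM), 0.5% DMSO vehicle, duplicates. Readout: APOA5 mRNA by qRT-PCR, housekeeping-normalized; bidirectional fit vs DMSO baseline.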

[16] = read-out: Apoptosis regulator Bcl-2 (Homo sapiens) (UniProt P10415); test: LTEA_HepaRG_BCL2: Life Technologies and Expression Analysis (LTEA) Assay for Bcl-2 gene using HepaRG (AID 2283475)
In short: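 Expression change of BCL2 mRNA in HepaRG after 48 h dosing, quantified by TaqMan qRT-PCR against three endogenous controls. Concentration-response used eight points up to 100 uM, vehicle 0.5% DMSO.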

[17] = read-out: Bcl-2 (BID) gene, BID (gene 637); test: LTEA_HepaRG_BID: Life Technologies and Expression Analysis (LTEA) Assay for Bcl-2 (BID) gene using HepaRG (AID 2283476)
In short: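 Gain or loss of BID expression is fitted relative to 0.5% DMSO vehicle. Human HepaRG liver cells received a 48 h chemical exposure over an eight-point concentration range.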

[18] = read-out: Caspase-3 (Homo sapiens) (UniProt P42574); test: LTEA_HepaRG_CASP3: Life Technologies and Expression Analysis (LTEA) Assay for cysteine-aspartic acid protease (CASP3) using HepaRG (AID 2283477)
In short: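 HepaRG, 48 h exposure, 8 conc. (top 100 uM, half-log steps, duplicate), 0.5% DMSO vehicle; qRT-PCR of CASP3 transcript, housekeeping-normalised (ACTB/GAPDH/POLR2A); bidirectional curve fit vs DMSO baseline.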

[19] = read-out: Cytochrome P450 (CYP24A1), CYP24A1 (gene 1591); test: LTEA_HepaRG_CYP24A1: Life Technologies and Expression Analysis (LTEA) Assay for Cytochrome P450 (CYP24A1) using HepaRG (AID 2283478)
In short: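 qRT-PCR read-out: CYP24A1 transcript levels normalized to three housekeeping genes, bidirectional curve fits against 0.5% DMSO baseline. Human HepaRG cells treated 48 h with chemicals at eight concentrations from 100 uM in half-log steps.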

Measured: AC50

Sequence of Apoptosis regulator Bcl-2 (Homo sapiens) (P10415 whole entry, looked up): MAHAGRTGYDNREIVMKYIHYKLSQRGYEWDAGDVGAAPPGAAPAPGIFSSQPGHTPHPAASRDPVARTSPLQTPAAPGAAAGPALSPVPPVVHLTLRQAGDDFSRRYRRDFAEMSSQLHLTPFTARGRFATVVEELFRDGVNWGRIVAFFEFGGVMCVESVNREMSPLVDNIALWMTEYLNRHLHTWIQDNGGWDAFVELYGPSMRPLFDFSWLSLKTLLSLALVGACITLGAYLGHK
Sequence of Caspase-3 (Homo sapiens) (P42574 whole entry, looked up): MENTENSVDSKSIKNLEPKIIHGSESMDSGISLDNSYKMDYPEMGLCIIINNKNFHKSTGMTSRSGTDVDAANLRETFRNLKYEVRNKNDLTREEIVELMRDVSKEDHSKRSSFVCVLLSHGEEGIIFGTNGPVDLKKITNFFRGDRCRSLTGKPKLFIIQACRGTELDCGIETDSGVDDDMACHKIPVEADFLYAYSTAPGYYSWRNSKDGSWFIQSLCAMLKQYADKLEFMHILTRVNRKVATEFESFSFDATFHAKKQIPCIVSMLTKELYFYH

Cc1ccc(N)cc1O
active: [5] 50 µM
inactive: all other assays above

Cn1cnc([N+](=O)[O-])c1Sc1ncnc2nc[nH]c12
active: [1] 4.06 µM | [5] 11.2 µM | [11] 8.77 µM | [13] 5.38 µM | [14] 7.34 µM | [15] 15.8 µM
not listed: [18]
inactive: all other assays above

O=c1n(CC2CO2)c(=O)n(CC2CO2)c(=O)n1CC1CO1 (stereo not given)
active: [3] 79.1 µM | [5] 88 µM | [11] 83.4 µM
not listed: [18]
inactive: all other assays above

CC(C)CCCCCCOC(=O)c1ccc(C(=O)OCCCCCCC(C)C)c(C(=O)OCCCCCCC(C)C)c1
not listed: [10] | [18]
inactive: all other assays above

CC(C)c1cccc(C(C)C)c1N1C(=O)c2ccc(O)cc2C1=O
active: [1] 80.4 µM | [2] 23.9 µM | [4] 84.3 µM | [5] 89.9 µM | [6] 29 µM | [7] 74.8 µM | [9] 91.6 µM | [11] 50 µM | [13] 79.9 µM | [16] 86.2 µM
inactive: [3] | [8] | [10] | [12] | [14] | [15] | [17] | [19]

Reference: PubChem BioAssay (EPA / NIEHS)
